# Test results from PubChem BioAssay (NCI).
# The panel holds about 83,000 compounds, 20% with a hit somewhere; the sample as a whole holds those more often.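 Note: values are percent growth. 100 is the growth of untreated cells, values between 100 and 0 indicate rising inhibition; between -100 and 0 indicates cell death.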 A number with no mark means an inactive call. The source made the active and inactive calls. How the source made its calls: active means growth percent below 10; inactive means the rest.
# System: HS 578T breast
# Test: NCI-60 one-dose screen, 48 h (100 = growth as untreated, 0 = no growth, -100 = all killed)
# Conditions: 10 µM unless noted
row,Compound,growth
1,C=CN(C(=O)N1CCN(c2cc3c(cc2F)c(=O)c(C(=O)O)cn3C2CC2)CC1)c1nc(-c2ccccc2)cs1,97.8%
2,CNCCCNc1nc2ccccc2c2c(=O)c3cc(Cl)ccc3sc12,59.9%
3,CCOC(=O)C1=C(CCl)N(C)C(=O)NC1c1ccc2c(c1)OCO2 (stereo not given),50%
4,COc1ccc(C2[C@@H](Cl)C(=O)N2c2cc(OC)c(OC)c(OC)c2)cc1Cl (stereo not given in full),31%
5,Cn1cc(-c2nonc2-c2c[nH]c3ccccc23)c2cc(Br)ccc21,59.1%
6,COc1cc2c3c(c4c5ccccc5[nH]c4c2c(OC)c1OC)C(=O)N(CCN1CCCCC1)C3=O,52.2%
7,COC(=O)/C(CCC=C(C)C)=C1\[C@@H](OC(C)=O)C[C@@]2(C)[C@H]1C/C(=N/O)[C@H]1[C@@]3(C)CC/C(=N\O)[C@@H](C)[C@@H]3CC[C@@]12C,94.3%
8,Cc1[nH]n(-c2cccc(Cl)c2)c(=O)c1/C=C1\C=c2ccccc2=CC1=O,82.2%
9,CCN(CC)CCn1c2ccc(OC)cc2c2sc3cc(O)ccc3c(=O)c21,60%
10,C=C1C(=O)O[C@H]2[C@H]1CC/C(COC(=O)NCc1ccc(Cn3c(=O)sn(-c4ccc(I)cc4)c3=O)cc1)=C\CC[C@@]1(C)O[C@@H]21,85.7%
11,CS(=O)(=O)Nc1cc(-c2ccc3ncnc(Nc4ccc5c(cnn5Cc5ccncc5)c4)c3c2)cnc1Cl,-6.14% (active)
12,COc1ccc2cc(C(=O)N3CCC([C@@H](C)C(=O)NCc4ccc5c(c4)OCO5)CC3)[nH]c2c1,22.9% [50 µM]
13,Nc1ncccc1O,109%
14,CC1(C)CC[C@]2(CO)CC[C@]3(C)[C@](O)([C@H](O)C[C@@H]4[C@@]5(C)CCCNC(C)(C)[C@@H]5CC[C@]43C)[C@@H]2C1,98.9%
15,CN(C)CCC(=O)C1CC1,111%
16,CCCc1cc(=O)oc2c(C(=O)CC(C)C)c(O)c(CC=C(C)C)c(O)c12,28.1%
17,CSc1ccc2c3c(n(CCCn4ccnc4)c(=O)c2c1)-c1ccccc1C3=O,91.4%
18,O=c1oc2ccccc2cc1-c1nn(-c2ccccc2)cc1-c1nn[nH]n1,105%
19,COc1ccc(-c2cc(C(=O)N3N=C(c4ccc(N)cc4)CC3c3ccc(Cl)cc3)c3ccccc3n2)cc1 (stereo not given),16.4%
20,COc1cc(/C=C/c2cn[nH]c2-c2ccc(C)cc2)cc(OC)c1OC,39.9%

row,Compound,growth
1,COc1ccc(Nc2ncc(I)c(NCCCNC(=O)C3CCC3)n2)cc1,17.1%
2,CN1CCOCCN(C)Cc2ccc3ccc(cc3c2)CN(C)CCOCCN(C)Cc2ccc3ccc(cc3c2)C1,90.6%
3,S=c1ccnc[nH]1,113%
4,c1ccc2cc(Cn3cc(CSc4nc5ccccc5s4)nn3)ccc2c1,87.1%
5,O=C(O)c1cn(C2CC2)c2cc(N3CCN(C(=O)N4CCOCC4)CC3)c(F)cc2c1=O,119%
6,O=C(NCCN1CCOCC1)OCc1ccc2c(Cl)cc(Cl)c(O)c2n1,83.1%
7,O=C(/C=C/c1ccccc1)c1ccc(-n2cc(CN3CCN(c4cc5c(cc4F)c(=O)c(C(=O)O)cn5C4CC4)CC3)nn2)cc1,67.4%
8,Cc1cc(NCCCNc2ccnc3cc(Cl)ccc23)nc(Nc2ccc(C(=O)N3CCCCC3)cc2)n1,85.3%
9,CC/C(=C(/c1ccc(O)cc1)c1ccc(OCCN2CCCCC2)cc1)c1ccc(OC)cc1,92.2%
10,O=C(Nc1cccnc1Nc1ccccc1)c1cn(Cc2cccc(Oc3ccccc3)c2)nn1,40.8%
11,Clc1cccc(C2Cc3cnccc3-c3[nH]c4ccncc4c32)c1 (stereo not given),85%
12,C=C1C(=O)O[C@H]2[C@H]1CC/C(COC(=O)NCc1ccc(Cn3c(=O)sn(-c4ccccc4)c3=O)cc1)=C\CC[C@@]1(C)O[C@@H]21,87.5%
13,O=C(NCCCCCCNC(=O)OCc1ccc2c(Cl)cc(Cl)c(O)c2n1)OCc1ccc2c(Cl)cc(Cl)c(O)c2n1,-15.1% (active)
14,C/C(Cc1ccc(Cl)cc1)=C(\c1ccc(OCCN2CCCCCC2)cc1)c1ccc(OC(=O)c2ccccc2)cc1,56%
15,CC(O)CNC(Cc1ccccc1)c1ccc2c(c1)OCO2 (stereo not given),103%
16,OC1(c2ccccc2)c2ccccc2N(c2ccccc2)c2ccc(Cl)cc21 (stereo not given),4.35% (active)
17,O=C(Cc1ccc(/C=C/C(=O)c2ncc[nH]2)cc1)Nc1cc(F)c(F)c(F)c1,37%
18,C/C(=N\Nc1ccccc1)c1ccc(NC2=CC(=O)c3ccccc3C2=O)cc1,65.5%
19,O=S(=O)(Nc1ccc2ccccc2c1)c1ccc(-c2cnc(C3CC3)o2)cc1,13.4%
20,O=c1c2ccccc2n(C[C@H]2CO2)c2ccccc12,6.14% (active)
